Data on 93 compounds can be found in article PMC4336329 (PLoS ONE, 2015).

About 14,000 (4.5%) of roughly 310,000 compounds showed an effect of 50% or more. The effect is printed as a negative number. This excerpt belongs to a sample that is enriched for strong results.
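Also: peak tail current of the secondary pulse compared with the same well before compound.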

Chain of human ether-à-go-go-related gene (hERG) potassium channel (Q12809 whole entry, looked up): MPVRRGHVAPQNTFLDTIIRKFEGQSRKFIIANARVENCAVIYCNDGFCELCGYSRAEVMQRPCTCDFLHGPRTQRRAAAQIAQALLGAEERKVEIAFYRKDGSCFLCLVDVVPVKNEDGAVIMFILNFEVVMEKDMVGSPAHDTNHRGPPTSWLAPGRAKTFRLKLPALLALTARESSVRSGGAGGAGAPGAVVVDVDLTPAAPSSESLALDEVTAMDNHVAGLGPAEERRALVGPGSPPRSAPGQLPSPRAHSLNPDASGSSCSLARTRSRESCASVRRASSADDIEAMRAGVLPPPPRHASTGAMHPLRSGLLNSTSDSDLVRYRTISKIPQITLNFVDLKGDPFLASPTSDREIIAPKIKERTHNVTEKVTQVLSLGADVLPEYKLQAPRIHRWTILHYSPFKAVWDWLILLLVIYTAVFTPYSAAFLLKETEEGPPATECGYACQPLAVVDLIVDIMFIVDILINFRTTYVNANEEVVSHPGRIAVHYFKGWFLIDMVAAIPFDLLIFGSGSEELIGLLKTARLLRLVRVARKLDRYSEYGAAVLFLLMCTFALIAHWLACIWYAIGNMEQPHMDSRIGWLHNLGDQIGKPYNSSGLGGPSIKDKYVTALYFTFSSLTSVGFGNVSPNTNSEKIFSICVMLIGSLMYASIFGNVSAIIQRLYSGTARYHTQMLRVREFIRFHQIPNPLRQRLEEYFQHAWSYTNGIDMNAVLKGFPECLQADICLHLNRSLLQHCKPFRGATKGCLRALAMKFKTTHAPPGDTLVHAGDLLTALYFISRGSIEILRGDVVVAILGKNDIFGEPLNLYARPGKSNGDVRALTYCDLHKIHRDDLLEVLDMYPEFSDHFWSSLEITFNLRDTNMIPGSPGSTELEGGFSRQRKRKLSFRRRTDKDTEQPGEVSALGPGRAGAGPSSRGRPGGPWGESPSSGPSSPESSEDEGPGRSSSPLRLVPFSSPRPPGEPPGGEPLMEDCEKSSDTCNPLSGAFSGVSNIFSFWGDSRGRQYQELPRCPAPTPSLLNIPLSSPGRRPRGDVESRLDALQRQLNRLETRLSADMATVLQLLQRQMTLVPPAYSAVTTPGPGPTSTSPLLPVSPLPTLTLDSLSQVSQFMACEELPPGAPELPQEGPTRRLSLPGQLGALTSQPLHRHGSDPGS

This experiment has as its target human ether-à-go-go-related gene (hERG) potassium channel (human, UniProt Q12809). As to the kind of experiment: primary screen, population patch clamp on CHO cells stably expressing hERG; higher = less effect of the substance.
Consider `COc1cccc(C2CC(c3ccc(Br)cc3)=NN2C(=O)c2ccncc2)c1OC` (stereo not drawn), for which the “hERG current change (%, negative = inhibition) at 10uM” value came out at -29.7%.
With `COC(CNC(=O)c1ccc2c(c1)ncn2-c1cc(C)cc(C)c1)OC` the figure was -22.5%; with `O=C(CN1C(=O)c2cccc3cccc(c23)C1=O)N1CCCCC1`, 0.0571%.
As for `COc1ccc(Cc2noc(CN3CCCN(C4Cc5ccccc5C4)CC3)n2)cc1OC`, the “hERG current change (%, negative = inhibition) at 10uM” value is recorded as -67%.
With `O=C(CCNC(=O)c1ccc([N+](=O)[O-])cc1)NCCc1ccc(Cl)cc1` the figure was -40.4%; with `Cc1cccc(C)c1NC(=O)CCCSc1nnc(-c2ccc(Cl)cc2)n1-c1ccccc1`, -3.49%.
Consider `CC1CCCC(C)N1CC(O)COc1ccc(Cl)cc1` (stereo not drawn), for which the “hERG current change (%, negative = inhibition) at 10uM” value was -65%.
Consider `Fc1ccc(-c2nc3c(-c4ccccc4)cnn3cc2CCN2CCOCC2)cc1`, for which the “hERG current change (%, negative = inhibition) at 10uM” value was -15.2%.
On to `O=C(c1cc(=O)[nH]c2ccccc12)N1CCN(c2ccccc2)CC1`, for which the “hERG current change (%, negative = inhibition) at 10uM” value amounted to 2.12%.
With `N#CC1(NC(=O)CSc2nc3ccc([N+](=O)[O-])cc3s2)CCCCC1` the figure was -69.5%.
Under `COC(=O)c1ccc(C23CC4(C2)[C@H](CN(C)[C@@H]4c2ccccc2)C3c2ccc(Cl)nc2)cc1` (stereo partly drawn) stands -28%.
With `O=C(Nc1ccc2c(c1)OCO2)c1c(F)cccc1F` the figure was 3.95%; with `COc1cc(NC(=O)C23CC4CC(C2)CC(n2nnc(C)n2)(C4)C3)c(OC)cc1Cl`, 4.76%; with `Cc1ccn2c(NC(=O)c3cccs3)c(-c3ccccc3)nc2c1`, -0.701%.
As to `Cc1nn(CCCC(=O)NC2CCC(C)CC2)c(=O)c2nn(-c3ccccc3)c(C)c12` (stereo not drawn), the “hERG current change (%, negative = inhibition) at 10uM” value is listed as -5.97%.
In the case of `COC(=O)c1[nH]c2cccc(OC)c2c1NC(=O)CN1CC2(C)CC1CC(C)(C)C2` (stereo not drawn), the “hERG current change (%, negative = inhibition) at 10uM” value is given as 9.92%.
Under `CCCCOc1ccc(NC(=O)CN2CCN(C(=O)OCC)CC2)cc1.Cl` stands -28.6%.
In the case of `O=C(/C=C/c1ccccc1)NC(=O)c1ccccc1O`, the “hERG current change (%, negative = inhibition) at 10uM” value is recorded as 9.95%.
With `Cc1ccc(CNC(=O)C2CCCN(c3nn4c(=O)cc(C)nc4s3)C2)cc1` (stereo not drawn), the “hERG current change (%, negative = inhibition) at 10uM” value is listed as -31.1%.
With `COc1ccc(NC(=O)CNS(=O)(=O)c2ccccc2)cc1Cl` the figure was 4.28%; with `CCOC(=O)c1ccc(CNC(=O)CSc2nnc(-c3ccncc3)o2)cc1`, -1.31%.
On to `O=C(CCC(=O)N1CCN(c2ccc(F)cc2)CC1)N1CCN(c2ccc(F)cc2)CC1`, for which the “hERG current change (%, negative = inhibition) at 10uM” value came to -43.9%.
Under `CC1CN(C(=O)COC(=O)c2ccc(Cl)nc2)CC(C)O1` (stereo not drawn) stands 6.41%.
With `N=c1c(S(=O)(=O)c2ccccc2)cc2c(=O)n3ccccc3nc2n1Cc1ccco1` the figure was -18.9%; with `O=C(NC(Cc1ccccc1)C(=O)O)/C(=C\c1cccc([N+](=O)[O-])c1)NC(=O)c1ccco1` (stereo not drawn), 28.4%; with `COc1ccc(CC2(CO)CCN(Cc3cc4ccccc4o3)CC2)cc1`, -52.2%.
`O=C(NCc1ccco1)c1ccccc1Br`: the “hERG current change (%, negative = inhibition) at 10uM” value stood at 7.63%.
For the compound `O=c1[nH]c2ccccc2n2c(C(F)(F)F)nnc12`, the “hERG current change (%, negative = inhibition) at 10uM” value is 14%.
For the compound `O=C(CN1C2CCCC1CC(NC(=O)c1ccccc1)C2)NC1CC1` (stereo not drawn), the “hERG current change (%, negative = inhibition) at 10uM” value is reported as 26.9%.
As for `Cc1cc(C(=O)CN2CCCC2)c(C)n1-c1ccc(Cl)cc1`, the “hERG current change (%, negative = inhibition) at 10uM” value is 7.43%.
With `COCCNCC(=O)NC12CC3CC(CC(C3)C1)C2` the figure was 8.91%.
As for `CC(=O)c1ccc(N(C(=O)Cn2nnc3ccccc32)C(C(=O)NCc2ccccc2)c2ccccn2)cc1` (stereo not drawn), the “hERG current change (%, negative = inhibition) at 10uM” value is reported as -73.2%.
Under `COc1ccc2c(c1)c(C(=O)N/N=C/c1ccc(Cl)cc1)c(C)n2C` stands -58.6%; under `COc1ccccc1Nc1nc2ccccc2n1C`, -3.73%; under `CCCCN(C)C(=O)c1cc2c(s1)-c1ccccc1S(=O)(=O)C2`, -56.5%.
With `CCS(=O)(=O)Nc1ccc(C2=NN(C(=O)c3ccccc3)C(c3cccs3)C2)cc1` (stereo not drawn) the figure was 4.84%; with `CCOC(=O)CC1ON(C)C(=O)N1c1ccc([N+](=O)[O-])cc1` (stereo not drawn), -6.46%.
Under `CC(C)c1ccccc1OCC(=O)N1CCCCCCC1` stands 13%; under `COc1ccc(NC(=O)CN2CCN(c3ccccc3Cl)CC2)cc1`, -61.4%.
For the compound `COCCn1c(-c2cccc([N+](=O)[O-])c2)nc2c1c(=O)[nH]c(=O)n2Cc1ccccc1`, the “hERG current change (%, negative = inhibition) at 10uM” value is on record as -84.2%.
For `COc1ccccc1N1CCN(C/C(C)=C/c2ccccc2)CC1`, the “hERG current change (%, negative = inhibition) at 10uM” value was -63.4%.
Under `CC(C)N=c1cc2n(-c3ccc(Cl)cc3)c3ccccc3nc-2cc1Nc1ccc(Cl)cc1` stands 35.9%; under `CCC(=O)N1CCc2cc(Br)cc(S(=O)(=O)N3CCCCCC3)c21`, -28.6%; under `COCC(=O)N(CCc1ccc(OC)cc1)Cc1nc2ccccc2c(=O)[nH]1`, -2.83%.
With `O=C(NCCC(=O)N1CCN(C(=O)c2ccco2)CC1)c1ccc(Br)cc1` the figure was -28.6%; with `Cc1cc(C)c2nc(N(CCN(C)C)C(=O)/C=C/c3cccs3)sc2c1.Cl`, 17.9%; with `Oc1ccc2ccccc2c1CN1CCN(C/C=C/c2ccccc2)CC1`, 14%.
Take `CCOC(=O)c1oc2ccc(/C=N/O)c(Cl)c2c1C`: the “hERG current change (%, negative = inhibition) at 10uM” value is given as 37.3%.
With `CCN(CC)CCCNC(=O)CNC(=O)c1nn(-c2ccc(OC)cc2)c(=O)c2ccccc12` the figure was 23.8%; with `CC12CN(C(=O)c3cccc([N+](=O)[O-])c3)C3(C#N)CC1CCC23C` (stereo not drawn), 5.65%.
Take `Cc1cccc(C(=O)NCCC(=O)Nc2ccc(C#N)cc2)c1`: the “hERG current change (%, negative = inhibition) at 10uM” value is listed as -0.169%.
Under `Cc1ccc(NCC(O)C(O)C(O)CO)cc1C` (stereo not drawn) stands 14.9%.
With `CCc1c(C)nc2c(C)cccc2c1SCCC#N` the figure was 17.7%; with `O=C(Nc1cc(Cl)ccc1C(=O)O)c1ccc(CN2C(=O)c3ccccc3C2=O)cc1`, 20.7%; with `CSc1nc(Cc2ccc(Cl)cc2)nc2ccccc12`, -16.7%.
Turning to `Cc1cc(C)c2nc(N(CCCN(C)C)C(=O)c3ccc(S(=O)(=O)N4CCCCCC4)cc3)sc2c1.Cl`, the “hERG current change (%, negative = inhibition) at 10uM” value is given as -20.3%.
With `O=C(Nc1ccc(N2CCN(C(=O)c3ccccc3)CC2)c(Cl)c1)c1ncn[nH]1` the figure was -5.79%; with `COc1ccc(-c2cc(C(F)(F)F)n3nc(C(=O)N4CCN5CCCC5C4)cc3n2)cc1OC` (stereo not drawn), -64.4%; with `CC(=O)CCC(=O)N1CCCC(CNC(=O)c2ccc(-c3ccccc3)cc2)C1` (stereo not drawn), -13.8%.
Under `CCc1[nH]nc2c1C(C(C)C)C(C#N)=C(N)O2` (stereo not drawn) stands 10.8%.
Under `Cc1cccc(C)c1NC(=O)CCS(=O)(=O)c1cccc2nsnc12` stands -4.59%.
As to `O=C(CSc1nnc2ccc(-c3cccnc3)nn12)Nc1ccccc1`, the “hERG current change (%, negative = inhibition) at 10uM” value is reported as -50.6%.
With `Cc1csc(NC(=O)c2ccccc2[N+](=O)[O-])n1`, the “hERG current change (%, negative = inhibition) at 10uM” value is 2.69%.
Under `O=C(O)CCn1c(-c2ccccc2)cc2c1CCCC2=O` stands 14.1%.
With `O=C(O)C(=O)O.Oc1ccccc1CN1CCC(C(O)(c2ccccc2)c2ccccc2)CC1` the figure was -68.5%; with `COc1ccc(C(=O)CN2CCN(c3ncccn3)CC2)cc1.O=C(O)C(=O)O`, 5.13%; with `COc1cc(OC)c(OC)cc1CN1CCN(C(=O)COc2ccc3ccccc3c2)CC1.O=C(O)C(=O)O`, -36.4%.
On to `COc1ccc(C(=O)N(C)C2CCCCC2)cc1S(=O)(=O)N1CCOCC1`, for which the “hERG current change (%, negative = inhibition) at 10uM” value is on record as -3.28%.
With `Cn1c(SCC(=O)N/N=C/C=C/c2ccccc2[N+](=O)[O-])nc2ccccc21` the figure was -1.36%; with `CCN1CCN(c2ccc([N+](=O)[O-])cc2C=C2C(=O)NC(=O)NC2=O)CC1`, -66.3%; with `O=C(N/N=C/c1ccc(F)cc1)c1cccc(NC(=O)c2ccc(F)cc2)c1`, -4.54%.
Take `COCCNC(=O)c1cccc(OC2CCN(Cc3ccccc3OC(F)F)CC2)c1`: the “hERG current change (%, negative = inhibition) at 10uM” value was 2.5%.
With `CCN(CC)S(=O)(=O)c1cc(C(=O)Nc2cccnc2Cl)ccc1Cl` the figure was 8.87%; with `Cc1cc(=O)c2cc(Br)ccc2[nH]1`, 8.12%; with `O=C(c1cccc([N+](=O)[O-])c1)N1CCN(Cc2ccc3c(c2)OCO3)CC1`, -44.3%.
Under `COC(=O)c1ccccc1NC(=S)N(Cc1ccc2c(c1)OCO2)Cc1cc2cc(C)ccc2[nH]c1=O` stands 0.949%; under `COc1ccc(CCNC2CCC(c3ccccc3)CC2)cc1` (stereo not drawn), -70.8%.
With `O=C(NCc1ccc(-c2nc3ccccc3s2)cc1)c1cc2ccccc2o1`, the “hERG current change (%, negative = inhibition) at 10uM” value is recorded as -1.71%.
With `Cc1cc(C)nc(/N=C(\N)Nc2ccc(-c3ccccc3)cc2)n1` the figure was -81.6%; with `Cc1ccccc1C(=O)Oc1cccc(Nc2ncnc3ccccc23)c1`, -3.38%.
For `COc1ccc(S(=O)(=O)NCC2CCCN(Cc3cccc(C(C)=O)c3)C2)cc1` (stereo not drawn), the “hERG current change (%, negative = inhibition) at 10uM” value is given as -43.9%.
With `Brc1ccccc1OCCCN1CCCCCC1.O=C(O)C(=O)O` the figure was -72.6%; with `CCN(CC)CCN(CC(=O)N(C1CCCCC1)C1CCCCC1)C(=O)c1ccco1.O=C(O)C(=O)O`, 23.2%.
With `COc1ccc(CN2CCN(C(=O)c3cccc(OC)c3OC)CC2)cc1OC.O=C(O)C(=O)O` the figure was 5.63%.
Take `COc1ccc(NS(=O)(=O)c2cn(C)cn2)cc1`: the “hERG current change (%, negative = inhibition) at 10uM” value is 11.9%.
With `CN(C)CCn1c(C(=O)O)cc2ccccc21.Cl` the figure was 14.6%; with `COc1ccnc(Oc2ccc(F)cc2)c1C(=O)N/C=N/OCc1c(Cl)cccc1Cl`, -5.9%; with `CC(=O)N1CCC(N(CCN2CCOCC2)C(=S)Nc2cccc(C)c2)CC1`, 0.988%.
For `CCCCC[C@H]1CN(Cc2ccccc2)C(=O)[C@@H]1CC(=O)NCc1ccc(OC)cc1`, the “hERG current change (%, negative = inhibition) at 10uM” value is -56.4%.
Turning to `COc1ccc(CN2CCN(c3ccccc3F)CC2)cc1O`, the “hERG current change (%, negative = inhibition) at 10uM” value is given as -66.5%.
With `Cc1ccc(Cn2nnc3c(=O)[nH]c(C4CCN(C(=O)c5cccs5)CC4)nc32)cc1` the figure was -33%; with `Cc1ccc(S(=O)(=O)N2CCN(Cc3csc(C)n3)CC2)cc1`, 6.87%; with `CN(C)S(=O)(=O)c1cccc(COc2ccccc2C(=O)Nc2ccccc2)c1`, -14.4%.
